In PubChem BioAssay AID1259313 (Sanford-Burnham Center for Chemical Genomics, 2017) one finds Tm shift relative to glycine control data, which are given here for 46 compounds.

The structures appear in SMILES notation. Where “and” joins values, the source holds several entries; their conditions need not be identical. Identical values can stand only once. In all, about 340,000 compounds went through this assay and about 8,500 (2.5%) were called active. Many of the other results were omitted from the sample, so actives are more common in it than they were. Unmarked numbers belong to inactive results.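 How the source made its calls: active means melting temperature shift of at least 10% of the positive control shift, at one fixed dose; inactive means the rest.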

The test has as its system Glutamate receptor ionotropic, NMDA 3A (GRIN3A) ligand-binding domain. Kind of test: binders of NR3A ligand-binding domain, primary screen, biophysical, differential scanning fluorimetry, uHTS (AID 1259313). The settings on record: NR3A LBD differential scanning fluorimetry, at 25 µM, hits give high values, 0% = protein alone, 100% = glycine-bound protein.
As to `C=C(C)COc1ccc(-c2n[nH]c(C)c2-c2ccccc2)c(O)c1`, the Tm shift relative to glycine control is 10.9% (active).

Take `CCOC(=O)c1ccc(NC(=O)c2cccnc2)cc1`: the Tm shift relative to glycine control is 0.68%.

For `FC(F)(F)c1nnc2ccc(N3CCN(c4ccccc4)CC3)nn12`, the Tm shift relative to glycine control is -3.49%.

As to `COc1ccc(CCNC(=O)COC(=O)c2cc(=O)c3ccccc3o2)cc1`, the Tm shift relative to glycine control is -0.35%.

As for `O=C(COc1ccccc1F)Nc1nc(-c2ccccn2)cs1`, the Tm shift relative to glycine control was -41.9%.

As for `O=C(Oc1ccc(F)cc1)N1CCOCC1`, the Tm shift relative to glycine control is 1.08%.

For `O=C(CSCc1ccc([N+](=O)[O-])cc1)Nc1cccc(C(=O)Nc2ccccc2C(=O)O)c1`, the Tm shift relative to glycine control was 11.3% (active).

Regarding `NC(=O)COc1ccc(C23CC4CC(CC(C4)C2)C3)cc1`, the Tm shift relative to glycine control was 1.05%.

On to `Cc1c(C(=O)Nc2cccc(Cl)c2)cn2c(nc3ccccc32)c1C#N`, for which the Tm shift relative to glycine control was 24.6% (active).

Consider `Cn1c(SCC(=O)Nc2cccc(NC(=O)c3cccs3)c2)nnc1-c1ccncc1`, for which the Tm shift relative to glycine control was 2.57%.

For `NS(=O)(=O)c1ccc2nc(NC(=O)C3=COCCO3)sc2c1`, the Tm shift relative to glycine control is -8.75%.

On to `COc1cc2ccccc2cc1C(=O)N(CCN(C)C)c1nc2c(F)cccc2s1`, for which the Tm shift relative to glycine control is 3.31%.

Turning to `COC(C(=O)Nc1ccc(C(C)=O)cc1)c1ccccc1` (stereo unspecified), the Tm shift relative to glycine control was -4.28%.

Turning to `CC(C)Oc1ccc(S(=O)(=O)N2CCOCC2)cc1NC(=O)C1CCCC1`, the Tm shift relative to glycine control is 2.72%.

As to `COC(=O)C1NN=C(C(=O)c2ccc(Br)cc2)C1c1cccc(Br)c1` (stereo unspecified), the Tm shift relative to glycine control is -3.88%.

In the case of `O=C(O)/C=C/c1ccc(OCCCF)cc1`, the Tm shift relative to glycine control is -1.35%.

As for `C#C[C@]1(O)CC[C@H]2[C@@H]3CCC4=CC(=O)CC[C@@H]4[C@H]3CC[C@@]21CC`, the Tm shift relative to glycine control is 1.26% and -0.79%.

Turning to `COC(=O)c1ccc(NC(=O)c2cc(Cl)ccc2OC)cc1`, the Tm shift relative to glycine control was -3.8%.

On to `O=C(c1ccncc1)N1CCN(S(=O)(=O)c2cccc([N+](=O)[O-])c2)CC1`, for which the Tm shift relative to glycine control is 2.5%.

As for `CCN(C(=O)COC(=O)c1ccc(COc2ccc3c(C)cc(=O)oc3c2)cc1)C1CCS(=O)(=O)C1` (stereo unspecified), the Tm shift relative to glycine control is 2.72%.

With `O=C(Nc1ccc(S(=O)(=O)Nc2nccs2)cc1)c1cccc(S(=O)(=O)N2CCOCC2)c1`, the Tm shift relative to glycine control is -7.34%.

Take `CCOc1cc(/C=C/C(=O)OCC(=O)NCCN2C(=O)CSC2=O)ccc1OCC(C)C`: the Tm shift relative to glycine control was 0.08%.

With `O=C(COc1cccc(-n2cnnn2)c1)NCCC1=CCCCC1`, the Tm shift relative to glycine control is -4.1%.

Consider `CSc1ccc(/C=N/NC(=O)c2cccc(Cl)c2)cc1`, for which the Tm shift relative to glycine control is 19.1% (active).

In the case of `O=C1NC(c2ccc(-c3ccccc3[N+](=O)[O-])o2)C(C(=O)c2ccc(Cl)cc2)C(O)(C(F)(F)F)N1` (stereo unspecified), the Tm shift relative to glycine control was -17.2%.

For `Nc1ncnc(Nc2cccc(Cl)c2Cl)n1`, the Tm shift relative to glycine control was -0.42%.

For the compound `COc1ccc(Br)cc1CN(C)CC(=O)Nc1cc(Cl)cc(Cl)c1`, the Tm shift relative to glycine control was -14.8%.

As to `CCOC(=O)NNc1cc(C(F)(F)F)ccn1`, the Tm shift relative to glycine control is 0%.

`CC(=O)NC(=S)Nc1ccc(NC(=O)c2cccnc2)cc1`: the Tm shift relative to glycine control is 2.02%.

Regarding `CCCCNS(=O)(=O)c1ccc2nc(SCC(=O)Nc3cc(C)cc(C)c3)[nH]c2c1`, the Tm shift relative to glycine control was 23.7% (active).

Consider `Cc1onc(-c2ccccc2Cl)c1C(=O)OCC(=O)c1ccccc1`, for which the Tm shift relative to glycine control is -1.07%.

In the case of `COc1cccc(NC(=O)CN(C)C(=O)/C=C/c2cn(-c3ccccc3)nc2-c2cccs2)c1`, the Tm shift relative to glycine control is 10.7% (active).

For the compound `Cc1ccc(C(C(=O)NC2CCCCC2)N(C(=O)c2csnn2)C2CC2)o1` (stereo unspecified), the Tm shift relative to glycine control is -0.78%.

Consider `O=C(Nc1ccc(-c2nnc(-c3ccccc3)o2)cc1)c1ccc(Br)o1`, for which the Tm shift relative to glycine control is 35.9% (active).

Consider `COc1ccc(S(=O)(=O)N(C)C[C@H]2Oc3c(NC(=O)Nc4ccc5c(c4)OCO5)cccc3C(=O)N([C@H](C)CO)C[C@@H]2C)cc1`, for which the Tm shift relative to glycine control was -34%.

In the case of `Brc1ccc(-c2nnc(-c3ccccc3)o2)o1`, the Tm shift relative to glycine control was -0.09%.

For `COc1ccccc1CC(=O)Nc1ccc([N+](=O)[O-])cc1OC`, the Tm shift relative to glycine control is 10.2% (active).

`Cc1cc(Cl)ccc1N1C(=O)CC(SCCC(=O)O)C1=O` (stereo unspecified): the Tm shift relative to glycine control was 2.57%.

In the case of `CC(C)N1CCC(=NNc2ccc([N+](=O)[O-])cc2S(=O)(=O)N2CCOCC2)CC1`, the Tm shift relative to glycine control was 0.15%.

In the case of `O=C(NNC(=O)c1ccco1)Nc1ccccc1`, the Tm shift relative to glycine control is 1.84%.

Consider `CC(C(=O)Nc1ccc(S(=O)(=O)N2CCCC2)cc1)N(C)Cc1ccc(F)cc1` (stereo unspecified), for which the Tm shift relative to glycine control was -1.56%.

As to `Clc1ccc(Cc2nnc(-c3cccs3)o2)cc1`, the Tm shift relative to glycine control was -0.55%.

Take `CC(Oc1ccccc1[N+](=O)[O-])C(=O)N/N=C/c1ccoc1` (stereo unspecified): the Tm shift relative to glycine control was -0.52%.

Turning to `COCCN1C2=C(COC(C)(C)C2)C(=S)NC1c1ccccc1` (stereo unspecified), the Tm shift relative to glycine control was -0.64%.

On to `Fc1ccc(NC(=S)N2CCc3[nH]c4ccccc4c3C2)cc1`, for which the Tm shift relative to glycine control is 13.3% (active).

`O=C(Cn1c(-c2ccc(Cl)cc2)noc1=O)N1CCN(c2ccccc2F)CC1`: the Tm shift relative to glycine control is -0.09%.
